# Experimental data: PubChem BioAssay (EPA / NIEHS)
# The source made the active and inactive calls. How the source made its calls: active means hit-call score of the fitted dose curve at least 0.9, where 1 is the maximum; inactive means score below 0.9.
# Read-out: ATP-citrate lyase (ACLY), ACLY (gene 47)
# Assay: LTEA_HepaRG_ACLY: Life Technologies and Expression Analysis (LTEA) Assay for ATP-citrate lyase (ACLY) using HepaRG (AID 2283466)
# Conditions: mRNA level, 48 h; actives raise or lower the signal
# Protocol: LTEA_HepaRG is a cell based, multiplexed-readout assay that uses HepaRG, a human liver cell line, with measurements taken at 48 hours after chemical dosing on a 96-well plate.LTEA_HepaRG_ACLY is one of 102 assay component(s) measured in the LTEA HepaRG cell culture assay. It is a marker of Steatosis.Data from the assay component LTEA_HepaRG_ACLY was analyzed into 1 endpoint. This assay endpoint, LTEA_HepaRG_ACLY, was analyzed with bidirectional fitting relative to DMSO as the negative control and baseline of activity. Using a type of inducible reporter, measures of mRNA induction for gain or loss-of-signal activity can be used to understand regulation of transcription factor activity. To generalize the intended target to other relatable targets, this assay endpoint is annotated to the lyase intended target family, where the subfamily is steatosis.
# A total of 1060 chemcials from the ToxCast library were tested in eight-point concentration-response experiments. Cell culture and cytotoxicity assays were conducted at Thermo Fisher Scientific's Custom Services facility (Madison, WI). A single lot of human HepaRG cells (Thermo Fisher Scientific, Frederick, MD) was used for the cell culture experiments. 96-well format collagen type I coated plates of human HepaRG cells were prepared using established methods. Briefly, cryopreserved HepaRG cells were thawed, plated at a density of approximately 100,000 cells/well in HepaRG Thaw, Plate, and General Purpose media (HPRG770, Thermo Fisher Scientific), and incubated for 48 hours. 0.5% DMSO was selected as vehicle control to balance the requisite need of DMSO in HepaRG cultures to maintain differentiation (for example, baseline metabolism, proportions of hepatocytes vs. cholangiocytes), while enabling further hepatic receptor pathway activation (for example, PXR and CAR) in response to chemical exposure. 48 hours after plating, the culture medium was replaced with HepaRG Serum-Free Incudtion Media. Cells were exposed to each test chemical in duplicate and maintained in CO2 incubators for another 48 hours. Chemical plates were thawed to room temperature and 200x concentrations of treatment groups were prepared. 8-point conentration-reponse curves were made with the highest exposure at 100 uM, followed by half-log dilutions, all in 0.5% DMSO. Each test plate contained variouse controls, induction positive controls (1mM phenobarbital), cytotoxicity positive controls ([…] aflatoxin B1), vehicle controls (0.5% DMSO), and total lysis controls (0.5% DMSO). Cell morphology images were taken using an Essen IncuCyte FLR automated microscope, with six 96-well plates imaged in about 24 minutes. Images were captured and exported and JPEG files. Spent culture media was transfered to black-well plates for the LDH assay, and remaining media was sorted at -80 C for later use. Cells were treated with RLT buffer and frozen until shipped for gene expression analysis. Total RNA was isolated from the cell suspension in 75 uL of Buffer RLT (Qiagen, Germantown, MD 20874) by Quintiles/Expression Analysis (Durham, NC) using a custom isolation procedure. Total RNA from each plate well was transferred to a preamplification plate. Fluidigm's 96.96 Dynamic ArrayTM (Fluidigm, Amsterdam, the Netherlands) technology was used for gene expression analyses by quantitative reverse transcription polymerase chain reaction (qRT-PCR, performed by Quintiles/Expression Analysis, Durham, NC)89. Standard TaqManTM Assays (Applied Biosystems/ThermoFisher Scientific, Foster City, CA) were used to assess the expression of 93 genes selected based on their selectivity and sensitivity to important hepatic receptors known to be modulated by environmental chemicals; importance in human hepatocyte functionality; and hepatotoxicity. […]
SMILES,outcome,AC50
COP(=O)(OC)SCn1c(=O)oc2cc(Cl)cnc21,inactive,
Nc1nc(N)nc(NC2CC2)n1,inactive,
CC(C)[C@H](C(=O)O[C@H](C#N)c1cccc(Oc2ccccc2)c1)c1ccc(Cl)cc1,inactive,
O=c1ccc(=O)[nH][nH]1,inactive,
CCCSP(=O)(OCC)SCCC,inactive,
CC1=NNC(=O)N(/N=C/c2cccnc2)C1,inactive,
CC(C)N(C(=O)SCC(Cl)=C(Cl)Cl)C(C)C,inactive,
CCCCSP(=O)(SCCCC)SCCCC,inactive,
COP(=O)(OC)OC(Br)C(Cl)(Cl)Br (stereo not given),inactive,
CCOP(=S)(OCC)Oc1ccc2c(C)c(Cl)c(=O)oc2c1,inactive,
C[Si](Cn1cncn1)(c1ccc(F)cc1)c1ccc(F)cc1,inactive,
CSC1=N[C@@](C)(c2ccccc2)C(=O)N1Nc1ccccc1,inactive,
CCc1cnc(C2=NC(C)(C(C)C)C(=O)N2)c(C(=O)O)c1 (stereo not given),inactive,
CNc1cnn(-c2cccc(C(F)(F)F)c2)c(=O)c1Cl,inactive,
CCCSP(=O)(OCC)Oc1ccc(Br)cc1Cl (stereo not given),inactive,
CNC(=O)Oc1cccc2c1OC(C)(C)O2,inactive,
O=C(O)c1cc(Oc2ccc(C(F)(F)F)cc2Cl)ccc1[N+](=O)[O-],inactive,
N#CSCSC#N,inactive,
CCOP(=S)(OCC)Oc1ccc([N+](=O)[O-])cc1,inactive,
CCC(CC)Nc1c([N+](=O)[O-])cc(C)c(C)c1[N+](=O)[O-],,89.4 µM (active)

SMILES,outcome,AC50
COP(=O)(NC(C)=O)SC (stereo not given),inactive,
CCNc1nc(Cl)nc(NC(C)(C)C#N)n1,inactive,
Nc1c(Cl)cc([N+](=O)[O-])cc1Cl,inactive,
C#CC(C)(C)NC(=O)c1cc(Cl)cc(Cl)c1,inactive,
CCCOc1nn(C(=O)NS(=O)(=O)c2ccccc2C(=O)OC)c(=O)n1C,inactive,
CCOP(=O)(NC(C)C)Oc1ccc(SC)c(C)c1 (stereo not given),inactive,
S=C1NCCN1,inactive,
COc1cc(OC)nc(Sc2cccc(Cl)c2C(=O)O)n1,inactive,
CCOP(=O)(SC(C)CC)N1CCSC1=O (stereo not given),inactive,
CCC(=O)Nc1ccc(Cl)c(Cl)c1,inactive,
CCc1cccc(CC)c1N(COC)C(=O)CCl,inactive,
CC(C1CC1)C(O)(Cn1cncn1)c1ccc(Cl)cc1 (stereo not given),,31.7 µM (active)
Cc1nn(-c2cc(NS(C)(=O)=O)c(Cl)cc2Cl)c(=O)n1C(F)F,inactive,
CCOP(=S)(Oc1cnc(C(C)(C)C)nc1)OC(C)C (stereo not given),,85.6 µM (active)
Cc1cc(C2CC2)nc(Nc2ccccc2)n1,inactive,
CN(C)NC(=O)CCC(=O)O,inactive,
CCOP(=S)(OCC)OC(Cl)C(Cl)(Cl)Cl (stereo not given),inactive,
CC1(C(=O)Nc2ccc(O)c(Cl)c2Cl)CCCCC1,inactive,
CCOP(=S)(OCC)SCCSCC,inactive,
COc1ccc(C(=CC(=O)N2CCOCC2)c2ccc(Cl)cc2)cc1OC,inactive,
